Results reported in PubChem BioAssay (EPA / NIEHS).
Inconclusive results are not listed. Activity calls are given as the source filed them. Rule for the calls: active = hit-call score of the fitted dose curve at least 0.9, where 1 is the maximum; inconclusive = response in the unintended direction; inactive = score below 0.9.

These compounds were tested against human Thyroid Receptor alpha (THRa1), THRA (gene 7067) (UniProt P10827) (assay: ATG_THRa1_TRANS: Attagene TRANS-FACTORIAL HepG2 Assay for human Thyroid Receptor alpha (THRa1) (AID 2283014)).
Procedure, shortened: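 Reporter transcript induction, read by capillary electrophoresis of 6-FAM-labelled RT-PCR products, reflects activity of a transfected THRa1-Gal4 fusion in HepG2 liver cells. Cells were dosed for 24 h; activity was fitted in the positive direction against DMSO.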

human Thyroid Receptor alpha (THRa1), THRA (gene 7067), sequence (P10827 whole entry, looked up, the tested form may be a part): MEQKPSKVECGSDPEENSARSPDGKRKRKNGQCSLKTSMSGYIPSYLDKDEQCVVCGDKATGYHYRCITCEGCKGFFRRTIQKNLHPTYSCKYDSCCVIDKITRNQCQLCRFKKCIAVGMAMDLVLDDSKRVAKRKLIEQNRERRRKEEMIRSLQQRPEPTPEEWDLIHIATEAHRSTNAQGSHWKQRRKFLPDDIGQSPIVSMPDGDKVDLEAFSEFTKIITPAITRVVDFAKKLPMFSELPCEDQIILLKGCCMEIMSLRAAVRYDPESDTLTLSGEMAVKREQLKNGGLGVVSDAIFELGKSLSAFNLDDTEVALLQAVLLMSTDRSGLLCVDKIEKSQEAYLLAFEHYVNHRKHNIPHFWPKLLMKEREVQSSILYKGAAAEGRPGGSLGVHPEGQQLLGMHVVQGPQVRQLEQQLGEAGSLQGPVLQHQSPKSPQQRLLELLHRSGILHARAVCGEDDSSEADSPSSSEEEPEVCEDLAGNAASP

outcome, inactive:
C=C(C)CCO
CCCCCCCCCCOC(C)=O
COc1ccc([C@@H]2CC(=O)c3c(O)cc(O[C@@H]4O[C@H](CO[C@@H]5O[C@@H](C)[C@H](O)[C@@H](O)[C@H]5O)[C@@H](O)[C@H](O)[C@H]4O)cc3O2)cc1OC
O=Nc1ccc(O)cc1
CNC(=S)NN
CCCCC(CC)COCC1CO1 (centres undefined)
Cc1cccc(C(=O)O)c1
CCOCC(=O)O
O=C1OC(=O)c2cc(Oc3ccc4c(c3)C(=O)OC4=O)ccc21
Cc1ccc(OC(=O)CC(C)C)cc1
c1ccc(CCCc2ccncc2)cc1
Cc1cc(=O)n(-c2ccccc2)n1C
CC(=O)OCC(=O)[C@@]12N=C(C)O[C@@H]1C[C@H]1[C@@H]3CCC4=CC(=O)C=C[C@]4(C)[C@H]3[C@@H](O)C[C@@]12C

AC50, active:
C=CC(=O)OCCOC(=O)C=C 26.9 µM
